A number with no mark means an inactive call. This is one part of the list. Calls of active or inactive are those of the source.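 The calls were made as follows, unless noted: active = mean inhibition above the solvent-only control wells' mean plus 3 SD (cut at about 22% in these data); inactive = the rest.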
system: not listed separately; experiment: reduced optical density, T4-challenged addAB+ bacteria – absorbance, E. coli V3065, T4 phage, counter-screen for RecBCD inhibitor project, confirmation (AID 651984);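 also: higher means less bacterial growth from phage killing when AddAB is blocked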; details: E. coli expressing H. pylori AddAB + T4 phage, OD growth; at 11.9 µM; hits give high values; gene 2 mutant T4, recBCD-deleted host

Q: Which inhibition does the source give for `CCCCC(=O)NC(c1ccc(OC)c(OC)c1)c1ccc2cccnc2c1O` (configuration not stated) here?
A: Its inhibition is 25.8% (active).

Q: Which inhibition does the source give for `CCNC(=S)N(CCc1c(C)[nH]c2ccc(C)cc12)Cc1ccco1` here?
A: Its inhibition is -0.97%.

Q: For `CC1(C(=O)NS(=O)(=O)c2ccccc2)CCN1C(=O)C/C=C/c1ccccc1` (configuration not stated), which inhibition is on record?
A: Its inhibition is -0.33%.

Q: Which inhibition does the source give for `NC1=NC(=O)C(Cc2cccc(Cl)c2Cl)S1` (configuration not stated) here?
A: The inhibition was -2.48%.

Q: With `CCn1cc(C(=O)NCCO)c(=O)c2cc(F)c(N3CCN(C)CC3)cc21` as the compound, how does the inhibition read?
A: Its inhibition is 104% (active).

Q: For `CCN1CCN(C(=O)N[C@@H](C(=O)N[C@@H]2C(=O)N3C(C(=O)O)=C(CSc4nnnn4C)CS[C@H]23)c2ccc(O)cc2)C(=O)C1=O`, which inhibition is on record?
A: The inhibition was 3.42%.

Q: With `C=CCNC(=O)CSc1nc2sc(C)c(C)c2c(=O)[nH]1` as the compound, how does the inhibition read?
A: Its inhibition is -2.04%.

Q: For `S=C(NCC1COc2ccccc2O1)Nc1ccc(Br)cc1` (configuration not stated), which inhibition is on record?
A: Its inhibition is 6.67%.

Q: Which inhibition does the source give for `CC(=O)NC(c1cccs1)c1cc(Br)c2cccnc2c1O` (configuration not stated) here?
A: Its inhibition is 16.1%.

Q: Which inhibition does the source give for `Cc1ccc(NC(=O)Nc2nnc(-c3ccncc3)s2)cc1` here?
A: The inhibition was 9.8%.

Q: With `CCN1CCN(c2nc(Nc3cc(OC)ccc3OC)nc(Nc3cc(OC)ccc3OC)n2)CC1` as the compound, how does the inhibition read?
A: The inhibition was -2.43%.

Q: With `C=CCn1c(=O)c(C(=O)NCc2ccc3c(c2)OCO3)c(O)c2ccccc21` as the compound, how does the inhibition read?
A: Its inhibition is 6.71%.

Q: For `CC(C)(C)C(=O)Nc1c(Br)c(C2CC2)nn1-c1ccccc1`, which inhibition is on record?
A: Its inhibition is 0.42%.

Q: For `O=C1c2ccccc2C2=Nc3ccccc3SC(c3ccccc3F)C12` (configuration not stated), which inhibition is on record?
A: The inhibition was 3.38%.

Q: With `Cc1ccc(-c2cnc(C(O)c3cc(Cl)cc(Cl)c3)[nH]2)cc1` (configuration not stated) as the compound, how does the inhibition read?
A: Its inhibition is 16.9%.

Q: For `CC1=C(C/C=C(\C)CCCC(C)CCCC(C)CCCC(C)C)C(=O)c2ccccc2C1=O` (configuration not stated), which inhibition is on record?
A: The inhibition was -1.36%.

Q: For `COc1cccc(C(O)c2ncc(-c3ccc4ccccc4c3)[nH]2)c1` (configuration not stated), which inhibition is on record?
A: The inhibition was 13.4%.

system: transactivating tegument protein VP16 (Human herpesvirus 1); experiment: compounds suppressing VP16-driven luciferase signal – cell-based, luminescence, single concentration, counter-screen for SRC2 inhibitor project (AID 652007; in the data active = inhibition above about 36%); details: cell-based VP16 transactivation luciferase reporter, at 8.9 µM, hits give high values

Q: With `O=C(CCl)N1CCN(S(=O)(=O)Cc2ccccc2)CC1` as the compound, how does the inhibition read?
A: The inhibition was 12.1%.

Q: Which inhibition does the source give for `C#CCN(C[C@@H]1[C@@H](OC(=O)Nc2cccs2)[C@@H](OC(=O)Nc2cccs2)Cn2c(=O)ccc(=O)n21)S(=O)(=O)c1ccc(C)cc1` here?
A: The inhibition was 26.4%.

Q: For `COc1ccc(OC)c(N(CCN2C(=O)c3ccccc3C2=O)C(=O)CCl)c1`, which inhibition is on record?
A: Its inhibition is 30.9%.

Q: With `N#Cc1cccc(C=C(C(=O)c2ccccc2)c2ccccc2)c1` as the compound, how does the inhibition read?
A: Its inhibition is 23%.

Q: For `CNC(=O)c1cc(Oc2ccc(NC(=O)Nc3ccc(Cl)c(C(F)(F)F)c3)cc2)ccn1`, which inhibition is on record?
A: The inhibition was 29.9%.

Q: For `CN(C)c1ccnc2sc(C(N)=O)c(N)c12`, which inhibition is on record?
A: Its inhibition is -0.64%.

Q: For `Cc1ccc(C(=O)Sc2cccccc2=O)cc1`, which inhibition is on record?
A: Its inhibition is 92.9% (active).

Q: With `COc1ccc(NC(=O)/C(Cl)=C(/Cl)S(=O)Cc2ccccc2)cn1` (configuration not stated) as the compound, how does the inhibition read?
A: Its inhibition is 95.8% (active).

biological target: Nuclear receptor coactivator 2 (Homo sapiens) (UniProt Q15596); experiment: inhibition of GAL4-SRC2 driven luciferase expression – cell-based, luminescence, HEK293, triplicate, confirmation (AID 652008;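 active = mean inhibition above 46.5%, the solvent-only control mean plus 3 SD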;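 also: 0% = DMSO-treated cells and 100% = Gossypol at 36 µM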); details: HEK293 GAL4-SRC2 luciferase reporter, at 8.9 µM, hits give high values
Sequence (Q15596 whole entry, looked up, the tested form may be a part): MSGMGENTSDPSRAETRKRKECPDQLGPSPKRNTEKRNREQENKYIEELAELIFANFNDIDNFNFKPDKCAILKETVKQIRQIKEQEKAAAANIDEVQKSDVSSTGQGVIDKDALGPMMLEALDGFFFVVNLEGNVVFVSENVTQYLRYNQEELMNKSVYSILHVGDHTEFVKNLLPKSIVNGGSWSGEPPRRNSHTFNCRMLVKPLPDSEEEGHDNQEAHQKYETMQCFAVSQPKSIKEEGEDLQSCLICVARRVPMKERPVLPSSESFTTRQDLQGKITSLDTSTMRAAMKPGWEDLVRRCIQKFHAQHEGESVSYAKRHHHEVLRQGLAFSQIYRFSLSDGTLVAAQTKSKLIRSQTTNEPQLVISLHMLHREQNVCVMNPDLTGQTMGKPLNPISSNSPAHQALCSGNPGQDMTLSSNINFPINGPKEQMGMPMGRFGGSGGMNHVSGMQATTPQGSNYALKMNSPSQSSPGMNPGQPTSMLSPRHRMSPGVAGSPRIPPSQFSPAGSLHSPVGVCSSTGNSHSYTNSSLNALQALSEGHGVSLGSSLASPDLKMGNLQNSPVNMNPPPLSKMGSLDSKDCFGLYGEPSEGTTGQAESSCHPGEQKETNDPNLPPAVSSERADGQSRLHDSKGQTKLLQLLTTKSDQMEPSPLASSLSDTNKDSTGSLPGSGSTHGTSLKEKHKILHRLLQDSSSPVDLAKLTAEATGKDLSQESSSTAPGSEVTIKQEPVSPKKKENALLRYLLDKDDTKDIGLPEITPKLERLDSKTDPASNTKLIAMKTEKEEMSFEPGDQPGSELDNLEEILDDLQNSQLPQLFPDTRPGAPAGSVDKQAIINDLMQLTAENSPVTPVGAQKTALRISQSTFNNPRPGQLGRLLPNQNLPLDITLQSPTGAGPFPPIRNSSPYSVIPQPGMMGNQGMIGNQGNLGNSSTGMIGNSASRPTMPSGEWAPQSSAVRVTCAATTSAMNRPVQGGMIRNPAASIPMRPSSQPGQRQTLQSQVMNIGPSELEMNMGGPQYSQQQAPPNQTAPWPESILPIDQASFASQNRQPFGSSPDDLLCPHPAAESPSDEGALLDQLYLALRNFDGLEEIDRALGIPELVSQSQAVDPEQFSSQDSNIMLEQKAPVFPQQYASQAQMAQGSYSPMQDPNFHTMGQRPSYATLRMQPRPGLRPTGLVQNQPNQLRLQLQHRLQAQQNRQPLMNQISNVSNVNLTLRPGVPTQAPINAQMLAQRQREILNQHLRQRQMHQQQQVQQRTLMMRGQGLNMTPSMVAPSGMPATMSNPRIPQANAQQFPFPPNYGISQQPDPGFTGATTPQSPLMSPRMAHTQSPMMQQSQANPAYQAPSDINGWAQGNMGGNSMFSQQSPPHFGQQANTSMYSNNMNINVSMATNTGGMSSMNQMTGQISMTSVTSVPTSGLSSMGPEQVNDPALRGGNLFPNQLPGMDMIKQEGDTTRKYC

Q: With `O=C(CCl)N1CCN(S(=O)(=O)Cc2ccccc2)CC1` as the compound, how does the inhibition read?
A: The inhibition was 46.2%.

Q: With `C#CCN(C[C@@H]1[C@@H](OC(=O)Nc2cccs2)[C@@H](OC(=O)Nc2cccs2)Cn2c(=O)ccc(=O)n21)S(=O)(=O)c1ccc(C)cc1` as the compound, how does the inhibition read?
A: The inhibition was 88.2% (active).

Q: With `COc1ccc(OC)c(N(CCN2C(=O)c3ccccc3C2=O)C(=O)CCl)c1` as the compound, how does the inhibition read?
A: The inhibition was 57.6% (active).

Q: With `N#Cc1cccc(C=C(C(=O)c2ccccc2)c2ccccc2)c1` as the compound, how does the inhibition read?
A: The inhibition was 62.2% (active).

Q: Which inhibition does the source give for `CNC(=O)c1cc(Oc2ccc(NC(=O)Nc3ccc(Cl)c(C(F)(F)F)c3)cc2)ccn1` here?
A: The inhibition was 58.7% (active).

Q: For `Cc1ccc(C(=O)Sc2cccccc2=O)cc1`, which inhibition is on record?
A: The inhibition was 99.2% (active).

Q: Which inhibition does the source give for `COc1ccc(NC(=O)/C(Cl)=C(/Cl)S(=O)Cc2ccccc2)cn1` (configuration not stated) here?
A: The inhibition was 100% (active).
